Laboratory results reported in the OligoGym collection.
Note: reference of the scale not given here.

What follows are sequences tested against PRUNE (assay: pooled miR-30 sensor sort-seq; sequence = guide strand). Conditions: shRNA.
In the case of TTACCTTCCACATAGCTACAGA, the sensor-assay potency score (higher = more potent) is reported as -0.331.
TGTCTATAGATAGTCTTCTGGT was tested, and the sensor-assay potency score (higher = more potent) was -0.567.
Work on TATTCGTGCTACATGAGGCTGA yielded a sensor-assay potency score (higher = more potent) of 0.818.
With TTCCTTGTCCACTTGCTCCCTG the sensor-assay potency score (higher = more potent) was 0.334.
For TATAGATAGTCTTCTGGTCTTT, the sensor-assay potency score (higher = more potent) was -0.453.
For TTGTCTATAGATAGTCTTCTGG, the sensor-assay potency score (higher = more potent) was -0.685.

What follows are sequences tested against PSD4 in the same assay as above. Conditions: shRNA.
Sequence TTAAGCAGCATGATTGCACATG has a sensor-assay potency score (higher = more potent) of -0.729.
In the case of TGCACGTAGGTCTCGTAGCGGG, the sensor-assay potency score (higher = more potent) is reported as -1.25.
In the case of TCTTCTTGCCGTCTGCATCTTG, the sensor-assay potency score (higher = more potent) is reported as -0.456.
TAGCTAGCTTGTCTCCAGCTGG gave a sensor-assay potency score (higher = more potent) of -0.572.
With TCACTCTTTACTTCCTCGCCTG the sensor-assay potency score (higher = more potent) was -0.455.
AAGGTGTGGAACATCTTCCAGC showed a sensor-assay potency score (higher = more potent) of -0.755.
TTTCCCTTGGGCACTCTCCTGG showed a sensor-assay potency score (higher = more potent) of -0.299.
TTACCTCTCTATCCTCTCCAGT was tested, and the sensor-assay potency score (higher = more potent) was -0.76.
With TTGCGCTTCACCTTGGCCGTGG the sensor-assay potency score (higher = more potent) was 0.0843.
In the case of TTTTCTTCAAGGAACTTGGCTG, the sensor-assay potency score (higher = more potent) is reported as -0.084.
Sequence TAAGGTGTGGAACATCTTCCAG has a sensor-assay potency score (higher = more potent) of -1.04.

These sequences were tested against PSG2 in the same assay as above. Conditions: shRNA.
TAGAAGCAGAGACTTTGACTGT showed a sensor-assay potency score (higher = more potent) of -0.247.
Sequence TTGACTGTCAACGATGTGGAGC has a sensor-assay potency score (higher = more potent) of -0.475.
Work on ACAAGTAGAGGTTATCTCCTGA yielded a sensor-assay potency score (higher = more potent) of 0.66.
TTTCGGACAGCTGAAACCTATG gave a sensor-assay potency score (higher = more potent) of -1.61.
With TTCTTGTAGAAGCAGAGACTTT the sensor-assay potency score (higher = more potent) was -1.51.
With TTTCTCGTCCACTATATGCAGG the sensor-assay potency score (higher = more potent) was -0.849.
For TAAAAGTGATGCTGTGACCAGG, the sensor-assay potency score (higher = more potent) was -0.171.
Sequence TAGAGGTTATCTCCTGAACGGT has a sensor-assay potency score (higher = more potent) of -0.865.
AAACCTATGAGTCATAGGGAGG showed a sensor-assay potency score (higher = more potent) of -1.86.
Work on TTAAAAGTGATGCTGTGACCAG yielded a sensor-assay potency score (higher = more potent) of -0.575.

Each sequence was assayed against PSIP1 in the same assay as above. Conditions: shRNA.
In the case of TTCAACATCAAACCTATGCTTA, the sensor-assay potency score (higher = more potent) is reported as 0.354.
With TTAGTTACTAGTGCCTGCCTAT the sensor-assay potency score (higher = more potent) was 0.32.
Sequence TTATACAACATTGTAGACTTTT has a sensor-assay potency score (higher = more potent) of -0.451.
With TTGATTGTTTAGTTGCTGCCTG the sensor-assay potency score (higher = more potent) was 0.524.
Sequence TATCTATCTCCCATAAACCTTC has a sensor-assay potency score (higher = more potent) of -0.586.
TTAAGTTTTAGTGACTTCCTAA showed a sensor-assay potency score (higher = more potent) of -0.13.
Work on TTAGTCACATCCTCATTGCTGG yielded a sensor-assay potency score (higher = more potent) of 0.128.
Work on TTAATCTCAGCATGTATCCTTT yielded a sensor-assay potency score (higher = more potent) of 0.197.
In the case of TTGAAAATATGCTACAACCATG, the sensor-assay potency score (higher = more potent) is reported as -1.01.
Sequence TTGACTTGAAAATTTCACTTTT has a sensor-assay potency score (higher = more potent) of -0.471.
For TTCATGGTCGGTATCTTCCTTT, the sensor-assay potency score (higher = more potent) was -0.126.
